# Inconclusive results are not listed. Calls of active or inactive are those of the source. How the source made its calls: active means hit-call score of the fitted dose curve at least 0.9, where 1 is the maximum; inconclusive means response in the unintended direction; inactive means score below 0.9.
# What was measured:
# [1] = target: PPP2CA (gene 5515) (UniProt P67775); assay: NVS_ENZ_hPPP2CA: NovaScreen (NVS) Enzymatic Assay for human Protein Phosphatase 2 Aatalytic subunit Alpha (PPP2CA) (AID 2283199)
# How it was run: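 Cell-free phosphatase activity: fluorescent substrate turnover by recombinant human enzyme, resolved by mobility shift at 1.33 h. Compounds passing the 25 uM duplicate primary screen were rerun in singleton series with a 50 uM top concentration.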
# [2] = target: Serine/threonine-protein phosphatase PP1-alpha catalytic subunit (Homo sapiens) (UniProt P62136); assay: NVS_ENZ_hPPP1CA: NovaScreen (NVS) Enzymatic Assay for human Protein Phosphatase 1 Aatalytic subunit Alpha (PPP1CA) (AID 2283200)
# Serine/threonine-protein phosphatase PP1-alpha catalytic subunit (Homo sapiens), sequence (P62136 whole entry, looked up): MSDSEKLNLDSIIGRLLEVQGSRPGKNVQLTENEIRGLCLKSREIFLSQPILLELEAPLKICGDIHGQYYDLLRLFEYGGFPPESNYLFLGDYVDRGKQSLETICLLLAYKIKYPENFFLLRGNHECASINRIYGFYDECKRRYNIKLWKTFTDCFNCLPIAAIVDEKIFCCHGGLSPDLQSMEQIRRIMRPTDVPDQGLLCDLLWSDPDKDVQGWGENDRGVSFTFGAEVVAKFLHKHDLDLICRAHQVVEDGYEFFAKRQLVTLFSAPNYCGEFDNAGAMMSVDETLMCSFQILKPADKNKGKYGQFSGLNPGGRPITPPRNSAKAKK
# How it was run: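 Chemicals were first screened in duplicate at 25 uM, and those passing threshold (e.g. 30% inhibition) were run as concentration series to 50 uM. Cell-free recombinant protein, 1.33 h read, fluorescent substrate/product mobility-shift detection, normalised to DMSO.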
# [3] = target: human Phosphodiesterase 5 (PDE5), PDE5A (gene 8654) (UniProt O76074); assay: NVS_ENZ_hPDE5: NovaScreen (NVS) Enzymatic Assay for human Phosphodiesterase 5 (PDE5) (AID 2283194)
# How it was run: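 Screening began in duplicate at 25 uM, with actives taken into concentration-response. Enzyme activity of recombinant PDE5 toward its substrate was measured at 1 h by fluorescence mobility-shift detection, relative to DMSO controls.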
# [4] = target: human Protein Phosphatase, Mg2+/Mn2+ Dependent 1A (PPM1A), PPM1A (gene 5494) (UniProt P35813); assay: NVS_ENZ_hPPM1A: NovaScreen (NVS) Enzymatic Assay for human Protein Phosphatase, Mg2+/Mn2+ Dependent 1A (PPM1A) (AID 2283198)
# human Protein Phosphatase, Mg2+/Mn2+ Dependent 1A (PPM1A), PPM1A (gene 5494), sequence (P35813 whole entry, looked up): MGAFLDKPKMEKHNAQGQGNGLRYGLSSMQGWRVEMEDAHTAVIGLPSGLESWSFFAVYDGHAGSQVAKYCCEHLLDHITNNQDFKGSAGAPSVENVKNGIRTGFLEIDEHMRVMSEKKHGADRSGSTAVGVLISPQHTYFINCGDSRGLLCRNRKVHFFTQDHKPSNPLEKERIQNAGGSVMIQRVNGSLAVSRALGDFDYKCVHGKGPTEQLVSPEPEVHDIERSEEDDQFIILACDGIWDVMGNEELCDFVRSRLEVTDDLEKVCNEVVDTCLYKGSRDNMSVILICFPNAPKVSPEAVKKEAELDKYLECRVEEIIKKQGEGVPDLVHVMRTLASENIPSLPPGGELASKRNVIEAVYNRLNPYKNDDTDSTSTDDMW
# How it was run: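 Primary screen in duplicate at 25 uM, with actives then titrated to a maximum of 50 uM. Recombinant PPM1A dephosphorylation of fluorescent substrate measured at 1 h, with substrate and product separated by mobility shift; inhibition fitted against DMSO.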
# [5] = target: human Protein Tyrosine Phosphatase Receptor Type C (PTPRC), PTPRC (gene 5788) (UniProt P08575); assay: NVS_ENZ_hPTPRC: NovaScreen (NVS) Enzymatic Assay for human Protein Tyrosine Phosphatase Receptor Type C (PTPRC) (AID 2283212)
# How it was run: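 Absorbance-based phosphatase activity of human PTPRC protein extracted from yeast was measured 1 h post-dosing. Compounds first tested at 25 uM in duplicate, then those passing threshold in singleton concentration series to 50 uM.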
# [6] = target: human Protein Tyrosine Phosphatase Non-receptor Type 4 (PTPN4), PTPN4 (gene 5775) (UniProt P29074); assay: NVS_ENZ_hPTPN4: NovaScreen (NVS) Enzymatic Assay for human Protein Tyrosine Phosphatase Non-receptor Type 4 (PTPN4) (AID 2283208)
# How it was run: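 Screened in duplicate at 25 uM, with hits then titrated to a top concentration of 50 uM. Recombinant Sf9-derived PTPN4 turnover was read by fluorescence with electrophoretic separation, 1.33 h after compound addition. DMSO served as baseline.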
# [7] = target: human Protein Tyrosine Phosphatase Receptor Type F (PTPRF), PTPRF (gene 5792) (UniProt P10586); assay: NVS_ENZ_hPTPRF: NovaScreen (NVS) Enzymatic Assay for human Protein Tyrosine Phosphatase Receptor Type F (PTPRF) (AID 2283213)
# How it was run: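 Cell-free fluorescence enzyme assay with recombinant protein and substrate; product separated by electrophoretic mobility shift. Read 1 h after dosing, single 25 uM duplicate screen, then concentration-response up to 50 uM; loss of signal vs DMSO.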
# [8] = target: human Phosphatase and Tensin Homolog (PTEN), PTEN (gene 5728) (UniProt P60484); assay: NVS_ENZ_hPTEN: NovaScreen (NVS) Enzymatic Assay for human Phosphatase and Tensin Homolog (PTEN) (AID 2283203)
# human Phosphatase and Tensin Homolog (PTEN), PTEN (gene 5728), sequence (P60484 whole entry, looked up): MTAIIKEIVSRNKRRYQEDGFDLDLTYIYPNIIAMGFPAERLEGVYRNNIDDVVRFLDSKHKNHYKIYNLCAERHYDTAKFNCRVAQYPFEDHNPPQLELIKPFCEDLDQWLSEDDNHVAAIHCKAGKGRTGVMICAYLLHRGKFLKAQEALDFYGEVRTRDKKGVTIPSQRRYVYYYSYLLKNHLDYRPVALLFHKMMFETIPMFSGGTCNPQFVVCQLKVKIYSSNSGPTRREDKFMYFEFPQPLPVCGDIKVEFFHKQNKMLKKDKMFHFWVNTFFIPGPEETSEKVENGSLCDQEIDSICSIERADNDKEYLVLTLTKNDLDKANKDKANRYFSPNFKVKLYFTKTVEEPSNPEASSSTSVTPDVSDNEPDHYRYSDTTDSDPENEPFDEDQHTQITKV
# How it was run: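 Loss of fluorescent product signal after mobility-shift separation reports PTEN activity, recombinant human enzyme, 1 h after compound addition. Single 25 uM duplicate screen, then concentration-response on actives; DMSO baseline.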
# [9] = target: human Phosphodiesterase 10 (PDE10), PDE10A (gene 10846) (UniProt Q9Y233); assay: NVS_ENZ_hPDE10: NovaScreen (NVS) Enzymatic Assay for human Phosphodiesterase 10 (PDE10) (AID 2283195)
# human Phosphodiesterase 10 (PDE10), PDE10A (gene 10846), sequence (Q9Y233 whole entry, looked up): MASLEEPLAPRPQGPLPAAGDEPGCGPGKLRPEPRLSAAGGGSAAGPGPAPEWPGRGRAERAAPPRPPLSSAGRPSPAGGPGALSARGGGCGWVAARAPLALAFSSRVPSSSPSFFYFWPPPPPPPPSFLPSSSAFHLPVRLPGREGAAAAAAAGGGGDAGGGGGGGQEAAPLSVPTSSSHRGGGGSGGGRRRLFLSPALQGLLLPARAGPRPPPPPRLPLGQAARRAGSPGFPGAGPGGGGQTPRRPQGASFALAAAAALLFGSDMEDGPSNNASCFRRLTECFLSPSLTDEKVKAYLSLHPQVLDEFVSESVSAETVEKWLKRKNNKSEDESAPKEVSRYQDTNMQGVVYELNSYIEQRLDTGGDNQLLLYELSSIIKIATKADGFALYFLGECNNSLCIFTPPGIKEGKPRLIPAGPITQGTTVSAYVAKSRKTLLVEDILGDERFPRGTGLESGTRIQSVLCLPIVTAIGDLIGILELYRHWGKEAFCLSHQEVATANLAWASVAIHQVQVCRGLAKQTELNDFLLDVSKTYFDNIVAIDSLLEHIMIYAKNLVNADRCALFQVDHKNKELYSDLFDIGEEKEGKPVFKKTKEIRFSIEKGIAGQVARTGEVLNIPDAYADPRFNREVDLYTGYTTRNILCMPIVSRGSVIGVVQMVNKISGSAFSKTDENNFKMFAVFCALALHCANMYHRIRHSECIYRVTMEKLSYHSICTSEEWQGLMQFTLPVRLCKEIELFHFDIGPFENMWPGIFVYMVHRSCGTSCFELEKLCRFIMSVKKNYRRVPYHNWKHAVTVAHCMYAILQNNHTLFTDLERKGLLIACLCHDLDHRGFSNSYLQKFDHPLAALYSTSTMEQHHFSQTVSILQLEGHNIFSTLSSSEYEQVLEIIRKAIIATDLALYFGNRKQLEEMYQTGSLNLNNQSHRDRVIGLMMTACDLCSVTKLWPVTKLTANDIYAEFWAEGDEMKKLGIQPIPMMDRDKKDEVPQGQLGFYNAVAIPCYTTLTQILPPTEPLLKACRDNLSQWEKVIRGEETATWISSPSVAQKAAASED
# How it was run: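 Biochemical single-readout PDE10A assay, cell-free, extracted protein. Compounds first screened at 25 uM in duplicate, hits then titrated to 50 uM max. Activity measured after 1 h; loss-of-signal fitted against DMSO negative control.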
# [10] = target: human Protein Tyrosine Phosphatase Non-receptor Type 1 (PTPN1), PTPN1 (gene 5770) (UniProt P18031); assay: NVS_ENZ_hPTPN1: NovaScreen (NVS) Enzymatic Assay for human Protein Tyrosine Phosphatase Non-receptor Type 1 (PTPN1) (AID 2283201)
# human Protein Tyrosine Phosphatase Non-receptor Type 1 (PTPN1), PTPN1 (gene 5770), sequence (P18031 whole entry, looked up): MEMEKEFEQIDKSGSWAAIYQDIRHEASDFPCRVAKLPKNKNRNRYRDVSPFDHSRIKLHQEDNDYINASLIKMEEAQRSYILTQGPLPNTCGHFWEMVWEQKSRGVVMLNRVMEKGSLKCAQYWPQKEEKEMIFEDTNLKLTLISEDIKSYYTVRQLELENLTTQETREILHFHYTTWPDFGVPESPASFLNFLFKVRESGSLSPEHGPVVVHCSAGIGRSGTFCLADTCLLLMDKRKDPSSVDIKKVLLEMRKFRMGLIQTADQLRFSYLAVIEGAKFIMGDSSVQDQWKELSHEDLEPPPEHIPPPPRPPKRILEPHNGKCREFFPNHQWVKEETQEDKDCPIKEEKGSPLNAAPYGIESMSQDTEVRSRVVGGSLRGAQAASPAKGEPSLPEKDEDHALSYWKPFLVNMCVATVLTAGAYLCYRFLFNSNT
# How it was run: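 Chemicals were first tested in duplicate at 25 uM, and those passing threshold went on to singleton concentration series topping at 50 uM. Recombinant enzyme, specific substrate, product separated by mobility shift, fluorescence read at 1.33 h; activity loss relative to DMSO.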
# [11] = target: Tyrosine-protein phosphatase non-receptor type 11 (Homo sapiens) (UniProt Q06124); assay: NVS_ENZ_hPTPN11: NovaScreen (NVS) Enzymatic Assay for human Protein Tyrosine Phosphatase Non-receptor Type 11 (PTPN11) (AID 2283202)
# Tyrosine-protein phosphatase non-receptor type 11 (Homo sapiens), sequence (Q06124 whole entry, looked up): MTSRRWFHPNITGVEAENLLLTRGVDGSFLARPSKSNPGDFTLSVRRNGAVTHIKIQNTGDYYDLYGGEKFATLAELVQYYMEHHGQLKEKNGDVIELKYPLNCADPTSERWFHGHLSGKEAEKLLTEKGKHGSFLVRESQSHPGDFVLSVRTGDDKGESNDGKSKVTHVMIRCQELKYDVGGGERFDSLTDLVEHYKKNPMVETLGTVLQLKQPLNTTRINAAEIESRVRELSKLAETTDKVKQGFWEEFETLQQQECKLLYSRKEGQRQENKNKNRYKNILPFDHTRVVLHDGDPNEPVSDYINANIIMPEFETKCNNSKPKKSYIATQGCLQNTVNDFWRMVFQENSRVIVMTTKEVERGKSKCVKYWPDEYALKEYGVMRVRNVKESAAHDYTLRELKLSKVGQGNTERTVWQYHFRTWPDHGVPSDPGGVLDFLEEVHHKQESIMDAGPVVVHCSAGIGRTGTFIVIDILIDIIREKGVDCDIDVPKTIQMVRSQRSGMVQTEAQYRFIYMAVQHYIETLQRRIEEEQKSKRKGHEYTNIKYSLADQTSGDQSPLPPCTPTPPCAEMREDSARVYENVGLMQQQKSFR
# How it was run: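 Compounds first tested in duplicate at 25 uM; those reaching ~30% inhibition rerun in singleton concentration-response, top 50 uM. Phosphatase activity measured after 0.5 h by fluorescence with mobility-shift separation, relative to DMSO.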
# [12] = target: human Protein Tyrosine Phosphatase Non-receptor Type 2 (PTPN2), PTPN2 (gene 5771) (UniProt P17706); assay: NVS_ENZ_hPTPN2: NovaScreen (NVS) Enzymatic Assay for human Protein Tyrosine Phosphatase Non-receptor Type 2 (PTPN2) (AID 2283207)
# human Protein Tyrosine Phosphatase Non-receptor Type 2 (PTPN2), PTPN2 (gene 5771), sequence (P17706 whole entry, looked up): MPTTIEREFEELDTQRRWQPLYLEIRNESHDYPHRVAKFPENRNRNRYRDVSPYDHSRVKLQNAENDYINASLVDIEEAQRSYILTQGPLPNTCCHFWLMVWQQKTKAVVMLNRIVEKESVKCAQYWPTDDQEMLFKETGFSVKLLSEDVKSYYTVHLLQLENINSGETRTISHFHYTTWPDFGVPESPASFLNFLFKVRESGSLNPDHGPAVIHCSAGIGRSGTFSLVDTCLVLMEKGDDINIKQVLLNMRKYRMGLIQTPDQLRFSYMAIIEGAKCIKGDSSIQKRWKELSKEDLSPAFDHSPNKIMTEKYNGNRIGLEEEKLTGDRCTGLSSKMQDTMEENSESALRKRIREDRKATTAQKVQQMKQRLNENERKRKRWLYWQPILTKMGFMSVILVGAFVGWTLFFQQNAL
# How it was run: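 Activity measured as fluorescence after mobility-shift separation of substrate and product, 1 h after compound. Duplicate single-point 25 uM primary testing, concentration series for actives; inhibition scored as signal loss relative to DMSO baseline.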
# [13] = target: human Protein Tyrosine Phosphatase Non-receptor Type 9 (PTPN9), PTPN9 (gene 5780) (UniProt P43378); assay: NVS_ENZ_hPTPN9: NovaScreen (NVS) Enzymatic Assay for human Protein Tyrosine Phosphatase Non-receptor Type 9 (PTPN9) (AID 2283209)
# human Protein Tyrosine Phosphatase Non-receptor Type 9 (PTPN9), PTPN9 (gene 5780), sequence (P43378 whole entry, looked up): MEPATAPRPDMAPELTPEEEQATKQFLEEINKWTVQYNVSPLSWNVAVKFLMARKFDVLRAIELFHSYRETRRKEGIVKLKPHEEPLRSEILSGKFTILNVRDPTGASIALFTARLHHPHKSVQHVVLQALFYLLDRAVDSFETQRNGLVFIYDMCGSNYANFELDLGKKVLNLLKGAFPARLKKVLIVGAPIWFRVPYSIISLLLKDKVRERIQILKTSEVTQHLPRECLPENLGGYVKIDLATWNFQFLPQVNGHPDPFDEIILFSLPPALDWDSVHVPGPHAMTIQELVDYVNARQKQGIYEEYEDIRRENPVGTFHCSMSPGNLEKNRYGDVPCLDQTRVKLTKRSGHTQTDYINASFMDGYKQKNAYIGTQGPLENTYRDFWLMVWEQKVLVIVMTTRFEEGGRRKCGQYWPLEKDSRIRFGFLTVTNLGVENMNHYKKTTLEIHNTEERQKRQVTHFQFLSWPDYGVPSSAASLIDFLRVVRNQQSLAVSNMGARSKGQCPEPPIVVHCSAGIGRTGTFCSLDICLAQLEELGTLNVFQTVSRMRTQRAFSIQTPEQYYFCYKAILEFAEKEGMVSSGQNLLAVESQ
# How it was run: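 Sf9-expressed enzyme in a cell-free assay, fluorescence read 1.33 h after dosing with mobility-shift separation of substrate and product. Tested at 25 uM in duplicate, then up to 50 uM; signal loss versus DMSO.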
# [14] = target: human Protein Tyrosine Phosphatase Receptor Type B (PTPRB), PTPRB (gene 5787) (UniProt P23467); assay: NVS_ENZ_hPTPRB: NovaScreen (NVS) Enzymatic Assay for human Protein Tyrosine Phosphatase Receptor Type B (PTPRB) (AID 2283211)
# How it was run: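 Recombinant human PTPRB with a fluorescent substrate, product separated by electrophoretic mobility shift; read 1 h after dosing. Primary screen in duplicate at 25 uM; actives then retested in concentration series; loss of signal versus DMSO.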
# [15] = target: human Rho Associated Coiled-coil Containing Protein Kinase 1 (ROCK1), ROCK1 (gene 6093) (UniProt Q13464); assay: NVS_ENZ_hROCK1: NovaScreen (NVS) Enzymatic Assay for human Rho Associated Coiled-coil Containing Protein Kinase 1 (ROCK1) (AID 2283214)
# How it was run: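 Compounds first run in duplicate at 25 uM against recombinant human ROCK1, then followed in concentration series. Kinase activity was read 1 h post-dosing by fluorescence with mobility-shift separation, as signal loss relative to DMSO.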
# [16] = target: human Protein Tyrosine Phosphatase Non-receptor Type 6 (PTPN6), PTPN6 (gene 5777) (UniProt P29350); assay: NVS_ENZ_hPTPN6: NovaScreen (NVS) Enzymatic Assay for human Protein Tyrosine Phosphatase Non-receptor Type 6 (PTPN6) (AID 2283210)
# human Protein Tyrosine Phosphatase Non-receptor Type 6 (PTPN6), PTPN6 (gene 5777), sequence (P29350 whole entry, looked up): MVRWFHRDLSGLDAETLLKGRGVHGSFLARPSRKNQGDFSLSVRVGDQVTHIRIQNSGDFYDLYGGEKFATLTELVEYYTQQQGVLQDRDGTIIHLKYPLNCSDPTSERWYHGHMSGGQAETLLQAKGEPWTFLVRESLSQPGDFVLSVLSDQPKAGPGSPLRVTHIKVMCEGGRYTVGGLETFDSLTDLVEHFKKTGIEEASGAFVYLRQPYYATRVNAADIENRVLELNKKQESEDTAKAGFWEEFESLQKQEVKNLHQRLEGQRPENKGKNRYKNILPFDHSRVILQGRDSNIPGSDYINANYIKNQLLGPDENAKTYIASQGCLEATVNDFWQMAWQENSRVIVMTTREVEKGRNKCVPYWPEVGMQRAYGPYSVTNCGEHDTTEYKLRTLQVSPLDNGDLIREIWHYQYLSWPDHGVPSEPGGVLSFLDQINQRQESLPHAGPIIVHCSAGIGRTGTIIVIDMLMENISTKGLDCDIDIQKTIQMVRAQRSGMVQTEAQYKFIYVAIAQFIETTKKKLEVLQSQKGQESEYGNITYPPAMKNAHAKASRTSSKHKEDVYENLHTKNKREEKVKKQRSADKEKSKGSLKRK
# How it was run: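 Recombinant human PTPN6 from SF9 cells, enzyme activity followed by fluorescence after mobility-shift separation of substrate and product at 1.33 h. Chemicals first tested at a single 25 uM in duplicate, then confirmed across concentration series; loss of signal relative to DMSO.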
# [17] = target: human Phosphoinositide 3-kinase alpha (PI3Ka), PIK3CA (gene 5290) (UniProt P42336); assay: NVS_ENZ_hPI3Ka: NovaScreen (NVS) Enzymatic Assay for human Phosphoinositide 3-kinase alpha (PI3Ka) (AID 2283196)
# How it was run: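 Fluorescence/mobility-shift readout of substrate conversion by recombinant enzyme, 1 h post-dosing. Primary screen in duplicate at 25 uM; actives (e.g. ≥30% inhibition) retested in singleton concentration-response, top concentration 50 uM.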
# [18] = target: Tyrosine-protein phosphatase non-receptor type 12 (Homo sapiens) (UniProt Q05209); assay: NVS_ENZ_hPTPN12: NovaScreen (NVS) Enzymatic Assay for human Protein Tyrosine Phosphatase Non-receptor Type 12 (PTPN12) (AID 2283204)
# How it was run: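 Single-concentration duplicates (25 uM) preceded singleton concentration-response up to 50 uM for chemicals passing threshold. Cell-free recombinant PTPN12 activity was read 1.33 h after dosing via fluorescence after mobility-shift separation; loss of signal versus DMSO.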
# [19] = target: Tyrosine-protein phosphatase non-receptor type 13 (Homo sapiens) (UniProt Q12923); assay: NVS_ENZ_hPTPN13: NovaScreen (NVS) Enzymatic Assay for human Protein Tyrosine Phosphatase Non-receptor Type 13 (PTPN13) (AID 2283205)
# How it was run: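 Screened first at a single 25 uM in duplicate; compounds passing the threshold (e.g. 30% inhibition) were rerun in concentration series, top 50 uM. Recombinant enzyme, fluorescent substrate, mobility-shift separation, 0.5 h read. Data fitted as inhibition relative to DMSO.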
# [20] = target: Tyrosine-protein phosphatase non-receptor type 14 (Homo sapiens) (UniProt Q15678); assay: NVS_ENZ_hPTPN14: NovaScreen (NVS) Enzymatic Assay for human Protein Tyrosine Phosphatase Non-receptor Type 14 (PTPN14) (AID 2283206)
# How it was run: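 Fluorescent substrate turnover by recombinant human PTPN14 was measured 0.5 h after compound addition, with substrate and product separated by mobility shift. Single-point screening at 25 uM, then concentration-response up to 50 uM for chemicals meeting threshold (e.g., 30% inhibition).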
compound,measurement,setting,value
Cc1cc(-c2ccc(N)c(C)c2)ccc1N,outcome,[1],inactive
same,outcome,[2],inactive
ClC(Cl)=C(c1ccc(Cl)cc1)c1ccc(Cl)cc1,outcome,[3],inactive
CCC(C)c1cc([N+](=O)[O-])cc([N+](=O)[O-])c1O (stereo not drawn),outcome,[4],inactive
same,AC50,[5],25 µM (active)
CN(C)c1nc(=O)n(C2CCCCC2)c(=O)n1C,outcome,[6],inactive
ClC1=C(Cl)[C@]2(Cl)[C@@H]3[C@@H](Cl)[C@H]4O[C@H]4[C@@H]3C1(Cl)C2(Cl)Cl,outcome,[2],inactive
C=CC(N)=O,outcome,[4],inactive
same,outcome,[7],inactive
Cc1cccc([N+](=O)[O-])c1,outcome,[2],inactive
same,outcome,[8],inactive
C[C@]12CCC(=O)C=C1CC[C@@H]1[C@@H]2CC[C@]2(C)C(=O)CC[C@@H]12,AC50,[3],12.3 µM (active)
NS(=O)(=O)C(F)(F)C(F)(F)C(F)(F)C(F)(F)C(F)(F)C(F)(F)C(F)(F)C(F)(F)F,outcome,[4],inactive
O=C(O)C(F)(F)C(F)(F)C(F)(F)C(F)(F)C(F)(F)F,outcome,[9],inactive
same,outcome,[10],inactive
same,outcome,[11],inactive
same,outcome,[8],inactive
same,outcome,[12],inactive
same,outcome,[6],inactive
same,outcome,[13],inactive
same,outcome,[14],inactive
CC#Cc1cc(C)nc(Nc2ccccc2)n1,outcome,[15],inactive
C1CC2OC2CC1C1CO1 (stereo not drawn),outcome,[13],inactive
same,outcome,[16],inactive
CCNc1nc(NC(C)C)nc(SC)n1,AC50,[3],17.4 µM (active)
Nn1cnnc1,outcome,[16],inactive
CC1=C2C[C@H]3[C@@H](CC=C4C[C@@H](O)CC[C@@]43C)[C@@H]2CC[C@]12O[C@@H]1C[C@H](C)CN[C@H]1[C@H]2C,outcome,[9],inactive
same,outcome,[17],inactive
same,outcome,[10],inactive
same,outcome,[11],inactive
same,outcome,[18],inactive
same,AC50,[19],6.4 µM (active)
same,outcome,[20],inactive
same,AC50,[6],16 µM (active)
same,outcome,[13],inactive
Clc1ccc(C(c2ccccc2Cl)C(Cl)(Cl)Cl)cc1 (stereo not drawn),outcome,[4],inactive
same,outcome,[2],inactive
Cc1cc(O)ccc1Cl,outcome,[12],inactive
same,outcome,[13],inactive
same,outcome,[16],inactive
O=S(=O)(O)C(F)(F)C(F)(F)C(F)(F)C(F)(F)C(F)(F)C(F)(F)F,outcome,[3],inactive
same,outcome,[9],inactive
same,outcome,[8],inactive
same,outcome,[7],inactive
Oc1c(Cl)c(Cl)c(Cl)c(Cl)c1Cl,outcome,[3],inactive
CC(C)C(=O)OCC(C)(C)C(OC(=O)C(C)C)C(C)C (stereo not drawn),outcome,[3],inactive
same,outcome,[9],inactive
same,outcome,[17],inactive
same,outcome,[2],inactive
same,outcome,[19],inactive
same,outcome,[12],inactive
same,outcome,[6],inactive
Cc1cc2c3c(c1)C(c1ccccc1)=N[C@@H](NC(=O)c1ccncc1)C(=O)N3CC2,AC50,[3],3.87 µM (active)
same,AC50,[9],5.66 µM (active)
same,outcome,[4],inactive
Oc1ccc(C(c2ccc(O)cc2)(C(F)(F)F)C(F)(F)F)cc1,outcome,[10],inactive
same,outcome,[11],inactive
Cc1ccc(O)c(C)c1,AC50,[3],37.4 µM (active)
O=C(O)C(F)(F)C(F)(F)C(F)(F)C(F)(F)C(F)(F)C(F)(F)C(F)(F)C(F)(F)C(F)(F)F,AC50,[2],43.3 µM (active)
same,AC50,[5],15.8 µM (active)
CCC(C)(c1ccc(O)cc1)c1ccc(O)cc1,outcome,[3],inactive
N#Cc1ccc(N(CC(N)=O)CC(F)(F)F)cc1C(F)(F)F,outcome,[3],inactive
O=C(O)C(F)(F)C(F)(F)C(F)(F)C(F)(F)C(F)(F)C(F)(F)C(F)(F)C(F)(F)F,outcome,[3],inactive
same,outcome,[10],inactive
same,outcome,[8],inactive
same,outcome,[18],inactive
same,AC50,[13],25 µM (active)
same,outcome,[14],inactive
same,outcome,[7],inactive
CCOCCOC(C)=O,outcome,[10],inactive
same,outcome,[16],inactive
CCCN(CCC)N=O,outcome,[3],inactive
Oc1ccc(Cl)cc1Cl,outcome,[7],inactive

# — PubChem BioAssay (EPA / NIEHS)
